Hit rate of the full screen: of about 390,000 compounds, about 4,700 (1.2%) were called active. Inconclusive results (about 4%) are left out. The list comes from a sample in which actives are over-represented; it also holds similar structures and randomly drawn compounds. A number with no mark means an inactive call. The call rests on the fitted dose curve; in most records, active means well fitted inhibition curve with a large enough effect; inconclusive means small, poorly fitted or top-dose-only effect, or another doubt; inactive means no such curve, though single readings can be large or run the other way.
target: DNA polymerase eta (Homo sapiens) (UniProt Q9Y253); experiment: qHTS for Inhibitors of Polymerase Eta; conditions: recombinant Pol eta, fluorescent DNA replication assay; series mostly up to 114 µM; activity change, negative = inhibition: at the top concentration
Sequence (Q9Y253 whole entry, looked up): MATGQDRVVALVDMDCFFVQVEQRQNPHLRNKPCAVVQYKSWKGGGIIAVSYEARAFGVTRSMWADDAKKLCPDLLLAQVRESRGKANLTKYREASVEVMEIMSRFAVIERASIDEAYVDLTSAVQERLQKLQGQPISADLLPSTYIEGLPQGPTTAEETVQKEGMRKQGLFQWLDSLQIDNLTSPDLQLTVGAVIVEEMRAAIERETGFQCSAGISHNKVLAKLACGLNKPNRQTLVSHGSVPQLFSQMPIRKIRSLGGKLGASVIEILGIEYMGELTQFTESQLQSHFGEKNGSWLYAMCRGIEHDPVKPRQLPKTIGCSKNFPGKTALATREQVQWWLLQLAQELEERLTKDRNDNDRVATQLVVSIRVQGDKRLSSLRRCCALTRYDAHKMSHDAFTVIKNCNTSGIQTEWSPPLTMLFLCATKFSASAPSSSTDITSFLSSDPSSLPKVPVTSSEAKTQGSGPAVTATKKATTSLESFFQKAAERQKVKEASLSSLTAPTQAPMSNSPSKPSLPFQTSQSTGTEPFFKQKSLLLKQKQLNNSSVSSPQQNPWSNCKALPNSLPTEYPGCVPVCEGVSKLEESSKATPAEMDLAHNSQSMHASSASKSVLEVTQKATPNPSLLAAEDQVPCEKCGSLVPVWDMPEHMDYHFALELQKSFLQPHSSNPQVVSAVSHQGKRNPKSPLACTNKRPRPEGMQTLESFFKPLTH
Outline: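 Pol eta at 10 nM preincubated with compounds 15 min at room temperature; reaction started with fluorescent substrate (50 nM final) and read kinetically at 0 and 10 min.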
On the % scale 0 is the no-effect control and ±100 the full control effect; potency means the concentration at half of the fitted maximal effect.

In order of rising “activity change, negative = inhibition” value:
1. O=C(COc1ccc(Cl)cc1)N(Cc1ccco1)Cc1ccco1  -27.7%
2. CCOc1ccccc1NC(=O)Cn1c(=O)n(Cc2ccccc2)c(=O)c2c(C)c(C(=O)N(C)C)sc21  -27%
3. Cc1nn(-c2nc(-c3ccccc3)cc(C(F)(F)F)n2)c(C)c1Cl  -26.9%
4. COCOc1cc(O)c(C(=O)/C=C/c2ccc(OCOC)c(OCOC)c2)c(OCOC)c1  -24.5%
5. COc1ccc(CCNC(=O)c2cnc3sc(N4CCCCCC4)nn3c2=O)cc1OC  -23.6%
6. Cc1cc(C(=O)Nc2cccc(C(F)(F)F)c2)c2c(C)nn(-c3cccc(F)c3)c2n1  -21.6%
7. O=C(CSc1cn(CC(=O)N2CCOCC2)c2ccccc12)Nc1ccccc1  -21.2%
8. O=C(c1ccc2c(c1)N(Cc1ccc(Cl)cc1)C(=O)c1ccccc1S2(=O)=O)N1CCCCC1  -19.6%
9. COc1ccccc1Nc1c2c(nc3ccc(NC(=O)/C=C/c4cc(OC)c(OC)c(OC)c4)cc13)CCCC2  -19%
10. COc1cccc(C(c2c(O)cc(C)n(Cc3ccco3)c2=O)N2CCN(c3ccccc3)CC2)c1 (stereo not given)  -18.2%
11. COCCCn1c(SCC(=O)NC2CCCC2)nnc1-c1ccccc1  -18.1%
12. COc1ccc(C2(Nc3cccc(F)c3)C(=O)c3ccccc3C2=O)cc1  -17.8%
13. COc1cc(-c2noc(-c3ccc(N4CCCC4)c([N+](=O)[O-])c3)n2)cc(OC)c1OC  -17.7%
14. Cc1ccc(Cl)cc1NC(=O)C(C)n1nnc2sc(-c3ccccc3)cc2c1=O (stereo not given)  -17.2%
15. CCc1cc2c(-c3ccccc3)cc(=O)oc2c2c1OCN(Cc1ccc(C)cc1)C2  -17.1%
16. CC1=C(C(=O)OCc2ccc(C)cc2)C(c2ccccc2Cl)CC(=O)N1 (stereo not given)  -16.9%
17. O=C1CC(c2nnc(Cc3ccc(Cl)cc3)o2)CN1c1ccccc1 (stereo not given)  -16.8%
18. COc1ccc(-c2ccc(=O)n(CC(=O)Nc3ccc(Br)cc3F)n2)cc1  -16.5%
19. CCCCC12CN3CC(C)(CN(C1)C3c1ccc(O)c(OC)c1)C2=O (stereo not given)  -16.3%
20. COc1ccc(CCNC(=O)c2cc3cccc4c3n2CC(C)S4)c(OC)c1OC (stereo not given)  -16%
21. CC(CNC(=O)c1nnc(Cc2cccc(F)c2)o1)c1ccccc1 (stereo not given)  -15.9%
22. Cc1ccc(-c2ccc(/C=C(\C#N)C(N)=S)o2)c([N+](=O)[O-])c1  -15.7%
23. O=C(c1ccc(Cl)cc1)n1nc(-c2cccnc2)nc1NCc1ccc(F)cc1  -15.6%
24. O=C(CCc1cn(Cc2ccc(F)cc2)c2ccccc12)NC1CCCCC1  -15.2%
25. Cc1ccc(CCNC(=O)c2ccc(CNS(=O)(=O)c3ccc(C)cc3)cc2)cc1  -15.1%
26. COc1ccc(CCNC(=O)c2ccc(CSCc3ccc(C)cc3)o2)cc1OC  -14.8%
27. COc1ccc(NC(=O)CSc2nc(NS(=O)(=O)c3ccc(C)cc3)cc(=O)[nH]2)cc1  -14.8%
28. O=C(Nc1cc(C(F)(F)F)ccc1Cl)c1cc2nc(-c3ccc4c(c3)OCO4)cc(C(F)(F)F)n2n1  -14.8%
29. COc1ccc(-c2nn(CC(=O)NC3CCCC3)c3c2cnc2ccc(F)cc23)cc1  -14.2%
30. Cc1ccc2nc3c(cc(C(=O)NC4CCCCC4)c(=N)n3C(C)C)c(=O)n2c1  -13.7%
31. COc1ccc(CCNC(=O)c2cn(C)c3ccc(S(=O)(=O)N(C)C4CCCCC4)cc3c2=O)cc1OC  -13.2%
32. Cc1ccc(N2CC(NC(=O)Cc3cccs3)CC2=O)cc1 (stereo not given)  -13.2%
33. O=C(CSc1nc(=O)[nH]c2c1CCCC2)Nc1cc(C(F)(F)F)ccc1Cl  -12.9%
34. CCCOc1ccc(C2c3c(-c4ccccc4O)n[nH]c3C(=O)N2Cc2cccnc2)cc1 (stereo not given)  -12.1%
35. CCN(CC)c1ccc(NS(=O)(=O)c2cc(-c3cc(C)no3)ccc2C)c(C)c1  -12.1%
36. CCCS(=O)(=O)c1c(Nc2ccccc2C)sc(C(=O)c2ccccc2)c1N  -12%
37. COC(=O)c1ccc(C(NC(=O)OCc2ccccc2)/C(C)=C/[C@@H](C)C(=O)NCc2ccc(OC)c(OC)c2)cc1 (stereo not given in full)  -11.8%
38. Cc1ccccc1CSc1nc(-c2ccccc2)nc2c1Cc1c(CO)cnc(C)c1O2  -10.2%
39. COc1cc(/C=C/C(=O)OCC(=O)NC(=O)NCc2ccccc2)ccc1OCC#N  -9.71%
40. O=C(CN1CCSc2ccccc21)N1CCN(c2ccccc2)CC1  -9.53%
41. Cc1ccc(-c2nnc(SCC(=O)NCc3ccccc3)nc2-c2ccc(C)cc2)cc1  -9.01%
42. COc1cccc(N2CC(NC(=O)/C=C\c3ccccc3)CC2=O)c1 (stereo not given)  -8.81%
43. Cc1cccc(NC(=O)NC2(C)CCS(=O)(=O)C2)c1 (stereo not given)  -8.75%
44. COc1ccc(NC(=O)CCc2nnc3n(CC(C)C)c(=O)c4ccccc4n23)cc1OC  -8.67%
45. Cc1ccc(C)c(CNC(=O)c2cc3ccccn3n2)c1  -8.38%
46. COc1ccc(Cn2c(=O)c3oc4ccccc4c3n(CC(=O)Nc3ccc(F)cc3F)c2=O)cc1  -8.21%
47. Fc1ccc(CSc2nc(NCc3ccccc3)c3ccccc3n2)cc1  -8.11%
48. O=C(Nc1cc(C(F)(F)F)ccc1Cl)c1nc2ccccc2nc1N1CCCCC1  -8.05%
49. COc1cc2nc(SCc3ccc(F)cc3)n3nc(CCn4c(C)nc5ccccc54)nc3c2cc1OC  -8.04%
50. Cc1cc(C)c2oc(C(=O)Nc3ccc(S(=O)(=O)N(C)c4ccccc4)cc3)cc(=O)c2c1  -7.98%
51. Cc1ccc(C(=O)N/C(=C\c2ccco2)C(=O)N2CCSCC2)cc1C  -7.95%
52. Oc1c(C(c2ccccc2Cl)N2CCOCC2)sc2nc(-c3ccco3)nn12 (stereo not given)  -7.9%
53. COc1cc(OC)c(NC(=O)N2CC3CCCN3c3ccccc32)cc1Cl (stereo not given)  -7.73%
54. COc1ccc(N2CCN(Cc3nc4c(c(=O)[nH]c(=O)n4C)n3Cc3ccc(Cl)cc3)CC2)cc1  -7.52%
55. CC(=O)Nc1cccc(NC(=O)CSc2nccn2Cc2ccc3c(c2)OCO3)c1  -7.09%
56. COc1ccc(C)cc1Nc1nc2ccccc2c2nnc(C)n12  -6.98%
57. COc1c(Cl)cc(C(=O)N(Cc2ccccc2F)C2CCS(=O)(=O)C2)cc1Cl (stereo not given)  -6.43%
58. CCCC(=O)N1CCN(c2nc3c(OC)ccc(C)c3s2)CC1  -6.03%
59. COc1ccc2oc(C(=O)NCC(Cc3ccccc3)N(C)C)c(C)c2c1 (stereo not given)  -5.61%
60. Cc1cccc(NC(=O)C2CCN(C(=O)NC3CCCCC3)CC2)c1  -5.25%
61. Cc1nnc(SC(C)C(=O)Nc2ccc(S(=O)(=O)NC3CCCCC3)cc2)s1 (stereo not given)  -4.71%
62. CC1(C)N=C(SCc2ccccc2Cl)c2ccccc2N1  -4.35%
63. COc1ccc2c(c1)c(N1CCCC1=O)c(C(=O)Nc1ccc(OC)c(Cl)c1)n2C  -3.83%
64. CCOC(=O)C1CCN(C(c2ccc(F)cc2)c2sc3nc(-c4ccco4)nn3c2O)CC1 (stereo not given)  -3.38%
65. Cc1ccccc1CNC(=O)C(=O)NCC(c1cccs1)S(=O)(=O)c1cccs1 (stereo not given)  -3.21%
66. CCOc1ccc(Nc2nc(Cc3nnc(SCC(=O)NC4CCCC4)n3C)cs2)cc1  -2.6%
67. COc1ccc(S(=O)(=O)N2CCN(CC(=O)N3CCOCC3)CC2)cc1OC  -2.56%
68. COc1ccc(OC)c(NC(=O)N[C@H](Cc2ccccc2)C(=O)NN)c1  -1.79%
69. Clc1ccccc1CSc1nncn2c1cc1occc12  -0.969%
70. CCOc1cc(C2C(C(=O)OC)=C(C)NC3=C2C(=O)c2ccccc23)ccc1O (stereo not given)  -0.263%
71. COc1ccc(-c2ccnc(SCC(=O)N3CCOCC3)n2)cc1  0.998%
72. COc1ccc(NC(=O)CN2CCCN(Cc3ccccc3)S2(=O)=O)cc1  2.95%
73. Cc1ccc(C(=O)Nc2cc3c(cc2N2CCCC2)n(C)c(=O)c(=O)n3C)cc1  2.99%
74. CN1c2ccc(Cl)cc2-c2nc(SCC(=O)Nc3cc(F)ccc3F)ncc2S1(=O)=O  3.16%
75. Oc1ccc(-c2nc3ccc(Cl)cn3c2Nc2ccc3c(c2)OCO3)cc1  3.35%
76. Cc1nc2nc(SCC(=O)NC3CCC(C)CC3)nn2c(C)c1Cc1ccccc1Cl (stereo not given)  11.3%
77. O=S(=O)(NCCS(=O)(=O)N1CCN(c2ccccc2)CC1)c1ccc(Cl)cc1  19.5%

For `COC(=O)c1ccc(COc2ccc(/C=C/C(=O)c3ccc(OC)c(CSCC(=O)O)c3)cc2OC)cc1`, the Potency was 20 µM (active).
For `CCOc1ccccc1/C=c1\sc2nc(-c3ccco3)nn2c1=O`, the Potency was 7.94 µM (active).
In the case of `COC(=O)C1=C(C)NC2=C(C(=O)c3ccccc32)C1c1ccc(-c2ccc(C(=O)O)cc2)o1` (stereo not given), the Potency is reported as 31.6 µM (active).
With `O=c1nc2s/c(=C\c3ccco3)c(=O)n2nc1Cc1ccccc1` the Potency was 17.8 µM (active).
With `CC1=NN(c2ccc(Cl)c(C(=O)O)c2)C(=O)/C1=C/c1ccc(-c2ccccc2[N+](=O)[O-])o1` the Potency was 20 µM (active).
`COc1ccc(/C=C/C(=O)c2cc(Br)ccc(=O)c2O)cc1` was tested, and the Potency was 31.6 µM (active).
With `Cc1ccc(N=C2NC(=O)/C(=C/C=C/c3ccco3)S2)cc1C` the Potency was 8.91 µM (active).
With `Cc1ccc(N2NC(=O)/C(=C/C=C/c3ccco3)C2=O)cc1C` the Potency was 79.4 µM (active).
`COCCCn1c(Cc2csc(Nc3cccc(Cl)c3)n2)nnc1SCC(=O)OC1CCCCC1` was tested, and the Potency was 7.94 µM (active).
In the case of `C=C1c2c(Cl)ccc(O)c2C(O)=C2C(=O)[C@]3(O)C(O)=C(C(N)=O)C(=O)[C@@H](N(C)C)[C@@H]3[C@@H](O)C12` (stereo not given in full), the Potency is reported as 35.5 µM (active).
With `Cc1nnc(SCC(=O)Nc2ccc(S(=O)(=O)Nc3ccc(Cl)nn3)cc2)s1` the Potency was 20 µM (active).
In the case of `COC1=C/C(=C/c2c(N)n3nc(CC(=O)N4CCOCC4)sc3nc2=O)C=CC1=O`, the Potency is reported as 44.7 µM (active).
For `C=CCC1=C/C(=C\c2c(N)n3nc(CC(=O)N4CCOCC4)sc3nc2=O)C=C(OC)C1=O`, the Potency was 31.6 µM (active).
With `Cc1cccc(NC(=O)C2CC(=O)OC23CCCC3)c1` (stereo not given) the Potency was 25.1 µM (active).
In the case of `Clc1ccccc1CSc1nnc(-c2ccco2)c(-c2ccco2)n1`, the Potency is reported as 25.1 µM (active).
For `c1ccc(CSc2nnc(-c3ccco3)c(-c3ccco3)n2)cc1`, the Potency was 22.4 µM (active).
With `C=CCn1c(=S)[nH]c2scc(-c3ccco3)c2c1=O` the Potency was 17.8 µM (active).
With `COc1cc([C@H](Cc2ccccc2)NC(C)=O)oc(=O)c1` the Potency was 20 µM (active).

From PubChem BioAssay AID588591 (National Center for Advancing Translational Sciences (NCATS), 2011)
